Data published in PubChem BioAssay AID651812 (National Center for Advancing Translational Sciences (NCATS), 2012).
In all, about 2,100 compounds went through this assay and about 650 (31%) were called active. Roughly 16% stayed inconclusive and do not appear here. Calls come from the whole dose curve; as a rule, active = well fitted inhibition curve with a large enough effect; inconclusive = small, poorly fitted or top-dose-only effect; inactive = flat fitted curve, though single readings scatter. Some of the results follow.

assay: qHTS for inhibitors of Vif-A3G interactions: Cherry picks; conditions: HeLa A3G-eYFP + Vif (tagged APOBEC3G with the HIV-1 protein that degrades it), 24 h; Potency: eYFP fluorescence increase; series mostly up to 36.9 µM; activity, negative = fluorescence increase: at the top concentration; note: nearly all actives have a fitted effect of over 80% in size; for activity, negative = fluorescence increase: % of control where 0% means no effect
In short: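 Cherry-picked compounds tested at several concentrations on A3G-eYFP/Vif HeLa cells for 24 hours; loss of Vif-driven degradation read as eYFP fluorescence by cytometric plate imaging, 488 nm excitation, 500-530 nm emission.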
Potency is the fitted concentration of half-maximal effect.

Structure (SMILES)	activity, negative = fluorescence increase	Potency
N#CC1=C(N)Oc2ccc3ccc(O)cc3c2C1c1ccsc1 (stereo unspecified)	1.71% (inactive)	–
Cc1cc(NC(=O)/C(C#N)=C/c2ccc(-c3ccc(SC(F)F)cc3)o2)n(-c2ccccc2)n1	–	10.3 µM (active)
CCN(Cc1ccccc1)c1ccc(/C=C/c2nccc3ccccc23)cc1	–	20.6 µM (active)
O=S(=O)(Nc1ccc(C(O)(C(F)(F)F)C(F)(F)F)cc1)c1ccc(Cl)c2nonc12	-7.19% (inactive)	–
CC(C)n1c(O)c(N=Nc2ccc(Cl)nn2)c2ccccc21	–	16.4 µM (active)
O=C(COc1ccccc1)NC(=S)Nc1cccc2c(O)cccc12	-6.15% (inactive)	–
O=C(O)c1ccccc1/C=N/Nc1ccc(S(=O)(=O)N2CCOCC2)cc1[N+](=O)[O-]	-3.49% (inactive)	–
CN(C)c1ccc2nc3c(=O)[nH]c(=O)nc-3n(CC(O)C(O)C(O)CO)c2c1 (stereo unspecified)	1.05% [at 46.1 µM] (inactive)	–
CCCOc1cc(N(CC)CC)ccc1/C=C(/C#N)c1nc2ccc(C)cc2[nH]1	–	18.4 µM (active)
O=C(NC(=S)N1CCN(C2CCCCC2)CC1)c1ccccc1	13.5% [at 46.1 µM] (inactive)	–
CC(C)n1cc(/C=C/c2cc[n+](C)cc2)c2ccccc21	–	0.25 µM (active)
Cc1nc(SCC(=O)c2ccccc2)c(C#N)c(-c2ccco2)c1C(=O)NCc1ccco1	-3.59% (inactive)	–
CCN(CC)C(=O)Cn1c(C)c(/C=C/c2cc[n+](C)cc2)c2ccccc21	–	12.5 µM (active)
C/C(CC(=O)NCc1ccco1)=N\NC(=O)COc1ccc(Cl)cc1Cl	-8.79% (inactive)	–
N#Cc1c(Nc2ccccc2)[n+]([O-])c2ccc(Cl)cc2[n+]1[O-]	-9.86% (inactive)	–
COc1cc(C2Sc3ccccc3NC3=C2C(=O)OC3)cc(OC)c1OC (stereo unspecified)	-3.73% (inactive)	–
COc1cccc(C2=CC(c3ccccc3)n3nnnc3N2)c1 (stereo unspecified)	-0.672% (inactive)	–
COc1cc(/C=N\Nc2ccc([N+](=O)[O-])cc2)ccc1OCC(=O)Nc1ccc(C)c(C)c1	–	8.2 µM (active)
COc1ccc(C(=O)C(C)[n+]2ccc(C)c3ccccc32)cc1[N+](=O)[O-] (stereo unspecified)	2.06% (inactive)	–
CN(C)c1ccc(/C=C2/C[N+](C)(C)C/C(=C/c3ccc(N(C)C)cc3)C2=O)cc1	–	9.2 µM (active)
NNC(=O)c1oc2nc(-c3ccccc3)cc(-c3ccco3)c2c1N	–	20.6 µM (active)
Cc1ccc(CSc2nc(-c3ccc(C(C)(C)C)cc3)nc3cc(=O)[nH]n23)cc1	0.591% [at 46.1 µM] (inactive)	–

Structure (SMILES)	activity, negative = fluorescence increase	Potency
Cc1sc2nc(SCC(=O)N3CCOCC3)[nH]c(=O)c2c1-c1ccccc1	8.43% [at 46.1 µM] (inactive)	–
c1ccc(-c2nccc(-c3ccc4c(c3)OCO4)n2)cc1	-0.239% (inactive)	–
CCn1cc2nc(SCC(=O)Nc3ccc(C)cc3C)n(Cc3ccc(C)cc3)c(=O)c2n1	-5.28% [at 46.1 µM] (inactive)	–
CN(C)c1ccc(/C=C(\C#N)c2nc3ccccc3c(=O)[nH]2)cc1	–	0.58 µM (active)
CCC1CCCCN1CCCNC(=O)c1ccc2c(c1)N(Cc1ccccc1F)C(=O)c1ccccc1S2(=O)=O (stereo unspecified)	-9.99% [at 46.1 µM] (inactive)	–
C=C(NC(=O)C(=C)NC(=O)c1csc(C2=NC3c4csc(n4)C4NC(=O)c5csc(n5)C(C(C)(O)C(C)O)NC(=O)C5CSC(=N5)/C(=C/C)NC(=O)C(C(C)O)NC(=O)c5csc(n5)C3(CC2)NC(=O)C(C)NC(=O)C(=C)NC(=O)C(=C)NC(=O)C(C(C)C)NC2C=Cc3c(C(C)O)cc(nc3C2O)C(=O)OC4C)n1)C(N)=O (stereo unspecified)	–	4.44 µM (active)
COC(=O)CCC(=O)NC(=S)Nc1sc(C)c(C)c1C(N)=O	-18.9% (inactive)	–
CC(=O)Nc1ccc(CC(=O)NCCC(c2ccccc2)c2ccccc2)cc1	-6.14% (inactive)	–
C/C(=N\NC(=S)NC(C)C)c1ccc(C(C)(C)C)cc1	-8.17% [at 46.1 µM] (inactive)	–
CC1=C(n2nnc3ccccc32)C(c2ccccc2)C(C#N)=C(N)O1 (stereo unspecified)	-11.3% [at 46.1 µM] (inactive)	–
Cc1ccccc1OCC(=O)NNC(=O)Nc1ccc(Cl)cc1	1.15% (inactive)	–
CCOc1ccc(C(=O)C(CCC(CN(C)C)C(=O)c2ccc(OCC)cc2)CN(C)C)cc1 (stereo unspecified)	-0.142% (inactive)	–
COc1ccc(N2C(=O)CC(Sc3nc(C)c4c(n3)CCCC4)C2=O)cc1 (stereo unspecified)	-0.198% (inactive)	–
CC(=O)Nc1ccc(S(=O)(=O)N2CCSc3ccccc32)cc1	-1.38% (inactive)	–
COc1ccc(NC(=O)/C(C#N)=C\C=C\c2ccco2)cc1	-0.406% (inactive)	–
CC(C)(C)C(=O)c1sc2nc(-c3cccs3)cc(C(F)(F)F)c2c1N	–	1.3 µM (active)
COc1cc(/C=C(\C#N)c2nc3ccccc3[nH]2)ccc1O	–	5.8 µM (active)
Cc1cc(C)c(C(=O)N(CCN(C)C)CC2CCCN(Cc3ccccc3F)C2)o1 (stereo unspecified)	1.85% [at 46.1 µM] (inactive)	–
COc1ccc(C2=NOC(C(=O)NCc3ccc(F)cc3)C2)cc1 (stereo unspecified)	-7.76% (inactive)	–
CN(C)c1ccc(/C=C/c2ccncc2)cc1	–	20.6 µM (active)
COC(=O)c1sc2cc([N+](=O)[O-])cc(SCC(C)C)c2c1N	–	16.4 µM (active)
O=[N+]([O-])c1ccc(N/N=C/c2c[nH]c3ccccc23)cc1	–	11.6 µM (active)

Structure (SMILES)	activity, negative = fluorescence increase	Potency
Cc1ccc(-n2c(O)c(/C=C3/C(c4ccccc4)=Nc4ccccc43)c(=O)[nH]c2=O)cc1	-3.5% (inactive)	–
CCn1c(O)c(/C=N/NC(=O)c2ccncc2)c(=O)n(CC)c1=S	9.98% [at 46.1 µM] (inactive)	–
CCOc1ccc(Br)cc1C1C(C(=O)OC)=C(N)Oc2cc(N(C)C)ccc21 (stereo unspecified)	-9.94% (inactive)	–
CCN1C(=O)/C(=C/c2ccc(N3CCCC3)cc2)NC1=S	–	10.3 µM (active)
Cc1nn(-c2ccc(F)cc2)c(Cl)c1/C=C1\C(=O)Nc2ccccc21	-7.22% (inactive)	–
O=C(Cn1ncc(Cl)c(Cl)c1=O)Nc1ccc2c(c1)OCO2	-1.73% (inactive)	–
CCCN(CCC)c1ccc(/C=C/c2ccnc3ccccc23)cc1	–	20.6 µM (active)
Cc1cc(/C=C2\NC(=S)N(C)C2=O)ccc1N1CCCC1	–	8.86 µM (active)
Cc1ccccc1NC(=O)CSc1nc2cc3c(cc2cc1C)CCC3	-2.42% (inactive)	–
CCOC(=O)C1C(=O)C=C(/C=C/c2ccc(N(C)C)cc2)CC1c1ccccc1 (stereo unspecified)	–	6.51 µM (active)
COc1ccc(S(=O)(=O)Nc2cccc(-c3ccc4nncn4n3)c2)cc1F	-6.71% (inactive)	–
O=C(CCc1ccccc1)Nc1ccc(Cl)cn1	-19.7% (inactive)	–
COCCCNC(=S)N/N=C/c1cccc(OC)c1O	10% [at 46.1 µM] (inactive)	–
CN1CCC(OC(=O)c2cc3cc(Cl)cc(Cl)c3oc2=O)CC1	-0.249% (inactive)	–
C[n+]1ccc(/C=C/c2cc[n+](C)c3ccccc23)c2ccccc21	-3.5% [at 46.1 µM] (inactive)	–
CCOc1ccccc1C(=O)Nc1ccsc1C(=O)OC	1.29% (inactive)	–
O=C(Cc1n[nH]c(=O)c2ccccc12)OCC(=O)c1ccc2c(c1)OCCO2	-14.4% (inactive)	–
O=C(NCc1cccc(C(F)(F)F)c1)c1cccc2c1C(=O)c1ccc(N3CCC(Cc4ccccc4)CC3)cc1S2(=O)=O	–	18.4 µM (active)
COc1ccc(-n2nnnc2-c2ccccc2)cc1	-2.72% (inactive)	–
COc1ccc(-c2ccc3c(c2)S(=O)(=O)c2cccc(C(=O)NCc4cccc(OC(F)(F)F)c4)c2C3=O)cc1OC	–	10.3 µM (active)
COc1cc(/C=C(\C#N)c2nc3ccccc3[nH]2)ccc1OCc1ccccc1F	–	18.4 µM (active)
O=C1Nc2ccc(Br)cc2C12NNc1ccccc1O2 (stereo unspecified)	–	17.7 µM (active)

Structure (SMILES)	activity, negative = fluorescence increase	Potency
CC[N+](C)(C)c1ccc(/C=C/c2ccncc2)cc1	–	20.6 µM (active)
C[C@@H]1O[C@@H](O[C@@H]2C(=O)c3c(O)cc(O)cc3O[C@H]2c2ccc(O)c(O)c2)[C@H](O)[C@H](O)[C@H]1O	-4.71% (inactive)	–
S=C(NN=Cc1ccccn1)Nc1ccccn1	-1.96% [at 46.1 µM] (inactive)	–
CCOC(=O)Nc1ccc2nc(-c3cscn3)[nH]c2c1	-7.25% (inactive)	–
CCOC(=O)/C(C#N)=C\C=C1C=CN(C)C=C1	–	8.2 µM (active)
O=C1c2ccccc2C(=O)c2cc(N3CCCCC3)ccc21	–	7.9 µM (active)
N#Cc1c(-c2ccccc2)c(-c2ccccc2)nn(CC(=O)NNC(=O)Nc2ccccc2)c1=O	0.182% (inactive)	–
O=C(Nc1nc2ccccc2s1)c1ccc([N+](=O)[O-])o1	-9.27% (inactive)	–
Cc1ccc(Nc2nc(Cl)c(C=O)s2)cc1Cl	–	16.4 µM (active)
COc1ccccc1NC(=O)C1=C(C)Nc2nc3ccccc3n2C1c1cccs1 (stereo unspecified)	-2.86% (inactive)	–
COc1ccc(-c2cc(NC=O)c3ncc(-c4cccc(C(F)(F)F)c4)n3c2)cc1OC	-4.35% (inactive)	–
COc1ccc(OC)c(NC(=O)c2sc3nc(Cc4ccccc4)cc(C(F)(F)F)c3c2N)c1	–	4.61 µM (active)
CCc1ccc(N=Nc2ccc(O)c3[nH]cnc23)cc1	–	13 µM (active)
CCOC(=O)c1c(CC(C)C)csc1/N=C/C1C(=O)CCCC1=O	2.43% [at 46.1 µM] (inactive)	–
CCSc1nc2ccccc2n1C(=O)/C=C/c1ccc(OC)c(OC)c1	-5.86% (inactive)	–
Cc1ccc(/C=N/NC(=O)CCCOc2ccc(Cl)cc2Cl)cc1	5.73% (inactive)	–
COc1ccc(/C=C2/CSC/C(=C/c3ccc(OC)c(OC)c3)C2=O)cc1OC	-0.25% (inactive)	–
CCCC1=[N+](CC(=O)c2ccc(Br)cc2)CCn2cccc21	-10.6% [at 46.1 µM] (inactive)	–
O=C(N/N=C/c1ccc(Cl)cc1)c1cc2c(s1)-c1ccccc1CC2	-9.15% (inactive)	–
CCOc1ccc(S(=O)(=O)Nc2cc3c(C(=O)OC)c(COC)oc3c3ccccc23)cc1	-1.7% [at 46.1 µM] (inactive)	–
Cc1ccccc1NC(=O)c1ccc2c(c1)c(C)c(C)n2Cc1ccccc1	-2.97% [at 46.1 µM] (inactive)	–
N#CC1=C(N)Oc2ccc3ccccc3c2C1c1cccnc1 (stereo unspecified)	-12.2% (inactive)	–

Structure (SMILES)	activity, negative = fluorescence increase	Potency
Cc1ccc(S(=O)c2ccc([N+](=O)[O-])c3nonc23)cc1 (stereo unspecified)	–	20.6 µM (active)
COc1ccc(N=Cc2c(O)n(-c3cccc(C)n3)c(=O)c3ccccc23)c(OC)c1	–	13 µM (active)
CN(C)c1ccc(/C=C/C=C/c2ccnc3ccccc23)cc1	–	5.8 µM (active)
CN(C)CCCNc1cc(N2CCN(C3CCCCC3)CC2)c2noc3c2c1C(=O)c1ccccc1-3	–	20.6 µM (active)
Cc1noc(C)c1COc1cccc(C(=O)OC(C)C(=O)Nc2ccc3c(c2)OCO3)c1 (stereo unspecified)	-0.108% (inactive)	–
CN1C(=S)N(c2cccnc2)C(=O)/C1=C\c1ccc(N(C)C)cc1	–	15.8 µM (active)
O=[N+]([O-])c1ccc(/C=N/Nc2ccc3ccccc3c2)o1	–	4.44 µM (active)
OCCCn1c(C2CCCN2c2nc(-c3ccc(Cl)cc3)cs2)nc2cc(Cl)c(Cl)cc21 (stereo unspecified)	-8.45% [at 46.1 µM] (inactive)	–
COc1cc(/C=C2\SC(=S)N(Nc3ncc(C(F)(F)F)cc3Cl)C2=O)ccc1O	–	18.4 µM (active)
CCS(=O)(=O)c1nn2c(N)c(/C=C3/C=CC(=O)C(OC)=C3)c(=O)nc2s1	13.5% [at 46.1 µM] (inactive)	–
N#Cc1ccc(-c2cccnc2)nc1SCC(=O)c1ccccc1	–	16.4 µM (active)
CC[n+]1c(/C=C/Nc2ccccc2)oc2ccccc21	–	14.6 µM (active)
NC(=O)C1CCN(c2nc3ccccc3nc2NS(=O)(=O)c2ccc(Br)cc2)CC1	3.49% [at 46.1 µM] (inactive)	–
CCOC(=S)SCC(=O)N1CCc2cc(OC)ccc2C1C1C(=O)CCCC1=O (stereo unspecified)	-8.79% (inactive)	–
C=CCN1C(=O)/C(=C\C=C2\N(C)c3ccccc3C2(C)C)SC1=S	–	0.651 µM (active)
CN(C)CCCN(C(=O)/C=C/c1cccs1)c1nc2ccc(F)cc2s1	-28.8% [at 46.1 µM] (inactive)	–
COc1ccc(OC)c(NC(=O)Cn2c(=O)n(-c3ccc(Cl)cc3)c(=O)c3c(C)c(C)sc32)c1	–	14.6 µM (active)
COc1ccc(C(=O)Nc2ccc3c(c2)N(C)C(=O)c2ccccc2S3)cc1OC	-6.52% [at 46.1 µM] (inactive)	–
